3 compounds from PubChem BioAssay AID1159580 (chemical genetic matrix, 2015) can be followed below.

The whole screen tested about 5,500 compounds, of which about 2,000 (36%) were called active. Inconclusive results (about 18%) are left out. This is one part of the list. Values without a mark were called inactive. Cut-off read from the data, not from the text of the source: active = normalized growth mostly below about 0.91 (no sharp cut-off); inconclusive = no clear call, values can overlap the other calls; inactive = mostly above about 0.92.

This assay in a line: chemical genetic growth profiling, strain panel (AID 1159580).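 Note: tested at 20 µM; growth read once vehicle control cultures reached saturation at 30 °C; 1 = growth at the plate median or of vehicle wells; lower values mean less growth of the strain.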 As to conditions: S. cerevisiae deletion strains, growth OD.
The mark [1] stands for this setting: locus YAL040C, strain CLN3, hits give low values.
[2] abbreviates: locus YCL061C, strain MRC1 (second series), hits give low values.
[3] abbreviates: locus YDR150W, strain NUM1, hits give low values.
Setting [4] is: locus YDR363W, strain ESC2, hits give low values.
[5] abbreviates: locus YER002W, strain NOP16, hits give low values.
The mark [6] stands for this setting: locus YMR263W, strain SAP30, hits give low values.
[7] abbreviates: locus YNL128W, strain TEP1, hits give low values.
Where [8] appears, read: locus YNL175C, strain NOP13, hits give low values.
The mark [9] stands for this setting: locus YNL197C, strain WHI3, hits give low values.
Where [10] appears, read: locus YNL224C, strain SQS1, hits give low values.
The mark [11] stands for this setting: locus YNL322C, strain KRE1, hits give low values.
Where [12] appears, read: locus YOR083W, strain WHI5 (second series), hits give low values.
The mark [13] stands for this setting: locus YGR229C, strain SMI1, hits give low values.
The mark [14] stands for this setting: locus YMR307W, strain GAS1, hits give low values.
The mark [15] stands for this setting: locus YNL153C, strain GIM3, hits give low values.
Where [16] appears, read: locus YPL055C, strain LGE1, hits give low values.

For the compound `CNCCc1ccc(O)c(O)c1`, the normalized growth by setting is: (locus YAL013W, strain DEP1, hits give low values) 0.964; under setting [1], 0.991; under setting [2], 0.956; under setting [3], 0.922 (active); under setting [4], 1.03; under setting [5], 1. The normalized growth under setting [6] is 1; the normalized growth under setting [7] was 0.996; the normalized growth under setting [8] was 1; the normalized growth under setting [9] was 1.02; the normalized growth under setting [10] was 1; the normalized growth under setting [11] was 0.979. The normalized growth under setting [12] is 0.976.
On to `CC(CCc1ccc(O)cc1)NCCc1ccc(O)c(O)c1` (stereo not given), for which the normalized growth was 1.01 under setting [1]; 0.812 (active) under setting [2]; 0.969 under setting [4]; 0.993 under setting [5]; 0.708 (active) under setting [13]; 1.01 under setting [6]. Further, the normalized growth by setting is: under setting [14], 0.947; under setting [7], 1.01; under setting [15], 0.944; under setting [8], 1.01; under setting [9], 1.03; under setting [10], 1.02. For the same compound, the normalized growth runs as follows: under setting [12], 0.98; under setting [16], 0.756 (active); (locus YPL241C, strain CIN2, hits give low values) 0.927 (active).
As for `C[C@@H](NCCc1ccc(O)cc1)[C@@H](O)c1ccc(O)cc1`, the normalized growth is 0.986 under setting [1]; 0.989 under setting [2]; 1.01 under setting [3]; 0.991 under setting [4]; 0.992 under setting [5]; 0.99 under setting [13]. Besides, the normalized growth is 0.993 (locus YJR075W, strain HOC1, hits give low values); 0.986 under setting [6]; 1.02 under setting [14]; 0.994 under setting [7]; 1.03 under setting [15]; 0.999 under setting [8]. The normalized growth is 0.992 under setting [9]; 0.991 under setting [10]; 0.974 under setting [11]; 1 under setting [12]; 0.995 under setting [16].
